{"source": "PubChem BioAssay (EPA / NIEHS)", "note": "Where a structure was tested more than once in an assay, its records may differ in their call. Activity calls are given as the source filed them. How the source made its calls: active means hit-call score of the fitted dose curve at least 0.9, where 1 is the maximum; inactive means score below 0.9.", "data": [{"assay": "ATG_TCF_b_cat_CIS: Attagene CIS-FACTORIAL HepG2 Assay for human T-Cell-Factor with beta-catenin (TCF/b-cat) (AID 2282965)", "conditions": "HepG2 TCF/beta-catenin cis-reporter transcription, actives raise or lower the signal", "procedure": "ATG_CIS is a cell-based, multiplexed-readout assay that uses HepG2, a human liver cell line, with measurements taken at 24 hours after chemical dosing in a 24-well plate.ATG_TCF_b_cat_CIS is one of 52 assay component(s) measured or calculated from the ATG_CIS assay. It is designed to make measurements of mRNA induction, a form of inducible reporter, as detected with fluorescence intensity signals by Reverse transcription polymerase chain reaction (RT-PCR) and Capillary electrophoresis technology.Data from the assay component ATG_TCF_b_cat_CIS was analyzed into 1 assay endpoint. This assay endpoint, ATG_TCF_b_cat_CIS, was analyzed with bidirectional fitting relative to DMSO as the negative control and baseline of activity. Using a type of inducible reporter, measures of mRNA for gain or loss-of-signal activity can be used to understand the reporter gene at the transcription factor-level as they relate to the gene TCF7 and TCF7L2 and LEF1 and TCF7L1. Furthermore, this assay endpoint can be referred to as a primary readout, because this assay has produced multiple assay endpoints where this one serves a reporter gene function. To generalize the intended target to other relatable targets, this assay endpoint is annotated to the dna binding intended target family, where the subfamily is HMG box protein.\nHuman liver HepG2 cells are transiently transfected with multiple reporter transcription units (MRTUs) in 6-well plates using FuGene 6 reagent (Roche; 3 ml FuGene/1 mg DNA). The MRTU constructs are regulated by a cis-regulating element (promoter). […] A major difference between the CIS and TRANS system is that in CIS activities of endogenous TFs are measured, whereas the TRANS assay evaluates changes in activities of exogenous, chimeric NR-Gal4 proteins. […] At the end of 24 hour incubation, total RNA was isolated using TriZol reagent (Invitrogen). The isolated RNA is then reverse-transcribed using oligo(dT) primer and Mo-MLV reverse transcriptase (Invitrogen) with DNAse I (Ambion) treatment for 30 min. The one-tenth of the produced cDNA was amplified by PCR using Taq DNA polymerase (Invitrogen) and two reporter sequence-specific primers. The PCR products were fluorescently labeled by primer extension with 6-arboxyfluorescein (6-FAM) 5'-labeled reporter sequence-specific primer (2 min at 95 C, 20 s at 68 C and 10 min at 72 C) and these products were digested with 5U of HpaI (New England Biolabs) for 2h at 37 C. The fragments were purified using Qiaquick PCR columns (Qiagen), analyzed on an ABI 3130xL genetic analyzer (Applied Biosystems) with peak positions identified by using a set of X-rhodamine (ROX)-labeled MapMarker1000 molecular weight standards (BioVentures). The raw capillary electrophoresis data was processed using Attagraph software (Attagene).", "values": [{"smiles": "FC(F)C(F)(F)COCC1CO1", "note": "(stereo not given)", "outcome": "inactive"}, {"smiles": "CCCCCCCCN(C)C", "outcome": "inactive"}, {"smiles": "Cc1cccc(O)c1C", "outcome": "inactive"}, {"smiles": "CCCOc1ccc(S(=O)(=O)N2CCN(CC)CC2)cc1-c1nc2c(CC)n(Cc3ccccn3)nc2c(=O)[nH]1", "AC50": "89.8 µM (active)"}, {"smiles": "CCCCC(CC)C(=O)OCCOCCOCCOC(=O)C(CC)CCCC", "note": "(stereo not given)", "outcome": "inactive"}, {"smiles": "CC(=O)c1ccccc1", "outcome": "inactive"}, {"smiles": "C[C@@H](Oc1ccc(CNC(=O)c2cccnc2Oc2ccc3c(c2)OCO3)c(F)c1)C(=O)O", "outcome": "inactive"}, {"smiles": "CCCCCCCC/C=C\\CCCCCCCC(=O)OC[C@@H](O)[C@H]1OC[C@H](O)[C@H]1O", "outcome": "inactive"}, {"smiles": "CC(C)c1nnc2ccc(-c3ocnc3-c3cc(F)ccc3F)cn12", "outcome": "inactive"}, {"smiles": "OCCOCCOCCO", "outcome": "inactive"}, {"smiles": "NNC(=O)c1ccncc1", "outcome": "inactive"}, {"smiles": "CCn1nc(C)c2c1C(=O)NCC(c1ccc(O)cc1)=N2", "outcome": "inactive"}, {"smiles": "CNC(C)=O", "outcome": "inactive"}, {"smiles": "CC(C)CC(C)O", "note": "(stereo not given)", "outcome": "inactive"}, {"smiles": "OCCNCCO", "outcome": "inactive"}, {"smiles": "CCCCCCCC1CCC(=O)O1", "note": "(stereo not given)", "outcome": "inactive"}, {"smiles": "O=C1CN(N=Cc2ccc([N+](=O)[O-])o2)C(=O)N1", "AC50": "21.4 µM (active)"}, {"smiles": "Cn1cc[nH]c1=S", "outcome": "inactive"}, {"smiles": "c1ccc2ncccc2c1", "outcome": "inactive"}, {"smiles": "CCc1cccc(CC)c1N", "outcome": "inactive"}, {"smiles": "OCCC(F)(F)C(F)(F)C(F)(F)C(F)(F)F", "outcome": "inactive"}, {"smiles": "OCC(CO)(CO)CO", "outcome": "inactive"}, {"smiles": "CCN(CC)C(=S)SSC(=S)N(CC)CC", "AC50": "118 µM (active)"}, {"smiles": "Cn1c(=O)c2[nH]cnc2n(C)c1=O", "AC50": "100 µM (active)"}, {"smiles": "c1ccc2cc3ccccc3cc2c1", "outcome": "inactive"}, {"smiles": "CCCCCCOC(=O)CC(CC(=O)OCCCCCC)(OC(=O)CCC)C(=O)OCCCCCC", "outcome": "inactive"}, {"smiles": "C=CCc1cc(S(=O)(=O)c2ccc(O)c(CC=C)c2)ccc1O", "AC50": "43.7 µM (active)"}, {"smiles": "OC(Cn1cncn1)(Cn1cncn1)c1ccc(F)cc1F", "outcome": "inactive"}, {"smiles": "OC[C@H]1O[C@@H]2O[C@H]3[C@H](O)[C@@H](O)[C@@H](O[C@H]4[C@H](O)[C@@H](O)[C@@H](O[C@H]5[C@H](O)[C@@H](O)[C@@H](O[C@H]6[C@H](O)[C@@H](O)[C@@H](O[C@H]7[C@H](O)[C@@H](O)[C@@H](O[C@H]1[C@H](O)[C@H]2O)O[C@@H]7CO)O[C@@H]6CO)O[C@@H]5CO)O[C@@H]4CO)O[C@@H]3CO", "outcome": "inactive"}, {"smiles": "CCOC(N)=O", "outcome": "inactive"}, {"smiles": "O=C(N[C@H](CO)[C@H](O)c1ccc([N+](=O)[O-])cc1)C(Cl)Cl", "outcome": "inactive"}, {"smiles": "Nc1ccn([C@@H]2O[C@H](CO)[C@@H](O)[C@@H]2O)c(=O)n1", "outcome": "inactive"}, {"smiles": "CCCCCCCCCCCCCCCCOS(=O)(=O)O", "AC50": "25.7 µM (active)"}, {"smiles": "FC(F)=C(F)C(F)(F)C(F)(F)C(F)(F)C(F)(F)C(F)(F)C(F)(F)F", "outcome": "inactive", "AC50": "234 µM (active)"}, {"smiles": "OCc1c[nH]c2ccccc12", "outcome": "inactive"}, {"smiles": "Cc1ncc([C@@H](CCCCCCc2ccc3c(n2)NCCC3)CC(=O)O)cn1", "outcome": "inactive"}, {"smiles": "NC(=O)N(O)[C@@H]1COc2cc(OCc3ccccc3)ccc21", "outcome": "inactive"}, {"smiles": "CCc1ccc(O)c(C(C)(C)C)c1", "outcome": "inactive"}, {"smiles": "CCCCN1C(=O)[C@@H]([C@H](O)C2CCCCC2)NC(=O)C12CCN(Cc1ccc(Oc3ccc(C(=O)O)cc3)cc1)CC2", "AC50": "52.5 µM (active)"}]}]}
